# In the library only some 7.2% were active in any assay of this set; here they are far more common.
# AHR act: AHR activators, primary screen, cell-based, luminescence, luciferase reporter, human | AHR-responsive luciferase reporter cells | 320,000 tested, 2.5% active | activation, % at 5 µM | Aryl hydrocarbon receptor (Homo sapiens), P35869 | AID 2796, 2010; in the data active = activation above about 47%;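 also: 0% = vehicle wells and 100% = reference agonist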
# A1 inh: caspase 3/7 activation in MEF A1-2A-BIM cells, primary screen, A1 inhibitor project, cell-based, luminescence, HTS; Caspase-Glo 3/7 luminescence, 3 h; percent of clofoctol response, vehicle zero; caspase activation, % (concentration not given with the values); AID 2462, 2010; 330,000 tested, 0.066% active;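 active = over half of replicate activation scores above 10%, or exactly half above 10 with the replicate mean above 10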
# Mot1-301 SUMO: yeast Mot1-301 growth rescue at high temperature, primary screen, SUMOylation pathway inhibitor project, S. cerevisiae, ATP luminescence, 38.5C; growth rescue, % at 18.8 µM; S. cerevisiae Mot1-301 growth rescue; percent above DMSO median, 100 means doubled; 320,000 tested, 1% active;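 active = every valid replicate shows activation above 250% relative to neutral control wells; inactive = the rest, any valid replicate at or below 250%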;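 also: OY570 slx delta 5 strain wells were the positive control but not used for scaling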
# Efflux pump inh: inhibitors of Candida efflux pumps in yeast, primary screen, S. cerevisiae, Nile Red, multiplex | S. cerevisiae Candida pump triplex | inhibition, % at 10 µM | 330,000 tested, 0.44% active | AID 485275, 2010;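 active = plate passing quality check with inhibition over a set limit, or well fluorescence over plate mean plus 4 SD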;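 also: Nile Red retained in pooled yeast measured as flow cytometry median fluorescence; 0% = buffer negative control and 100% = Enniatin B positive control; higher means more Nile Red kept so more efflux inhibition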
# ALR inh: inhibitors of human ALR sulfhydryl oxidase, primary screen, biochemical, H2O2 detection, HRP-luminol luminescence, single point; purified ALR, DTT oxidation; inhibition, % (no concentration beside the values); 290,000 tested, 3.8% active; AID 485317, 2010;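 active = mean replicate inhibition above about 79%, with every replicate also reaching it, limit read from the data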
# VLA-4 inh: inhibition in human VLA-4 binding assay, primary screen, VLA-4 allosteric modulator project, MLPCN library, flow cytometry, VLA-4 expressing cells | Integrin alpha-4 (Homo sapiens), P13612 | ligand binding flow cytometry | inhibition, % (about 7 µM as worked out from the volumes in the protocol) | 330,000 tested, 0.2% active | AID 2557, 2010; in the data active = inhibition above about 50%
# Yeast cmpd fluor: compound fluorescence in yeast efflux pump counter-screen. shares compounds with Efflux pump inh. S. cerevisiae AD/pABC3, flow cytometry. fluorescence ratio to DMSO, % at 10 µM. 1,700 tested, 4% active. AID 588517;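 active = fluorescence ratio to DMSO above its plate's cutoff, the plate mean ratio plus 5 SD, cut at about 210% in these data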;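 also: unstained yeast with no Nile Red so the signal is compound autofluorescence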
# Mdr1 pump inh: inhibitors of Candida albicans Mdr1 efflux, confirmation, flow cytometry, singleplex, Cherry Pick1 set. shares compounds with Efflux pump inh. inhibition, % at 10 µM. S. cerevisiae AD/CaMDR1, Nile Red efflux. AID 588518, 2011. 1,700 tested, 1% active; in the data active = inhibition above about 26%;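 also: 0% = DMSO vehicle and 100% = reference inhibitor; higher means more Nile Red retained so more efflux inhibition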
# CaCdr2 efflux inh: inhibitors of Candida albicans Cdr2 efflux pump, confirmation, S. cerevisiae AD/CaCDR2, flow cytometry, cherry pick 1, singleplex | 1,700 tested, 4% active | shares compounds with Efflux pump inh | AID 588520, 2011 | Nile Red retention | Nile Red retention ratio vs DMSO, % at 10 µM; in the data active = Nile Red retention ratio vs DMSO above about 190%;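 also: higher ratio means more blocking of Cdr2 efflux of the dye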
# Cdr1 pump inh: inhibitors of Candida albicans Cdr1 efflux pump, confirmation, S. cerevisiae AD/CaCDR1, flow cytometry, cherry pick 1, singleplex. AID 588522, 2011. shares compounds with Efflux pump inh. inhibition, % at 10 µM. 1,700 tested, 1% active. Nile Red efflux;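 active = inhibition above the screen-wide mean plus twice its standard deviation, cut at about 32% in these data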
# * marks the source's active call; other numbers are inactive results; i = inactive; nt = not tested or not shown; + = active, no number.
SMILES,AHR act,A1 inh,Mot1-301 SUMO,Efflux pump inh,ALR inh,VLA-4 inh,Yeast cmpd fluor,Mdr1 pump inh,CaCdr2 efflux inh,Cdr1 pump inh
CCc1ccc(-c2cc3c(=O)n(CC(=O)NCCN4CCCCC4C)nc(C)n3n2)cc1 (centres undefined),1,-1,-5,1.0*,-31,-91,108,0,104,0
CCN(CC)c1ccc(/C=C/c2ccc3ccc(OC)cc3[n+]2CC)cc1,0,-1,138,16*,99*,i,+,11,155,9
CCOc1ccc(S(=O)(=O)N2CCCCCC2)cc1,10,0,6,9.8*,-1,-2,108,0,100,0
CCOC(=O)C(C(=O)OCC)c1cc(Br)c2noc3c2c1C(=O)c1ccccc1-3,8,10*,1,0.8*,nt,i,826*,1,193*,0
O=C(N/N=C/c1cccs1)c1ccc2c(c1)OCO2,36,-3,-6,11*,4,-6,95,0,112,0
Cc1ccc2nc(/C(C#N)=C\c3ccc(N4CCOCC4)o3)[nH]c2c1,43,-1,48,0.5*,45,-194,128,0,131,0
CC(Sc1nc(-c2ccc(F)cc2)cs1)C(=O)Nc1ccc(Cl)cn1 (centres undefined),21,-1,-1,5,-5,0,nt,nt,nt,nt
NC(=O)c1ccc(NC(=O)C2CCCC2)cc1,0,1,2,0,-2,-16,nt,nt,nt,nt
CCCCC1C2=C(CCCC2=O)OC2=C1C(=O)CCC2,3,1,-11,7.6*,-8,-12,94,0,91,0
Cc1ccc(S(=O)(=O)CCC(=O)NCc2ccccc2)cc1,0,0,6,2,-4,19,nt,nt,nt,nt
CCOC(=O)c1cnc(SCC(=O)OCC(=O)NC2CCS(=O)(=O)C2)nc1N (centres undefined),-2,1,4,0,6,13,nt,nt,nt,nt
O=C(NCC1CCCO1)c1ccc(Br)c(S(=O)(=O)N2CCOCC2)c1 (centres undefined),0,1,2,24*,nt,i,98,0,106,0
O=C(c1cccc2nccnc12)N1CCCC(Nc2ccc(F)c(F)c2)C1 (centres undefined),4,0,-24,0,7,5,nt,nt,nt,nt
CCC(=O)NC(c1ccco1)c1cc(Cl)c2cccnc2c1O (centres undefined),6,0,-20,3.0*,18,19,92,0,109,0
CC(C)(C)OC(=O)N[C@H](Cc1ccccc1)C(=O)N1CCC[C@@H]1C(=O)O,1,1,0,0,-5,6,nt,nt,nt,nt
O=C1C(Cc2ccccc2)Nc2ncnc(N3CCN(c4ccccc4)CC3)c2N1Cc1ccc(Br)cc1 (centres undefined),0,0,11,82*,-7,-3,110,56*,112,76*
CCn1c(C)c(C(C)=O)c(N2CCN(C(c3ccccc3)c3ccccc3)CC2)nc1=S,-3,1,-14,0,1,4,nt,nt,nt,nt
COc1ccc(NC(=O)COC(=O)Cc2c[nH]c3ccccc23)cc1OC,8,-1,-14,0,-6,-12,nt,nt,nt,nt
